Out of some 220,000 compounds screened, about 1,100 (0.5%) were called active.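 How the source made its calls: active means inhibition above about 30% (limit read from the data); inactive means the rest.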 For the sample, actives were picked, then their nearest neighbours and some compounds at random.
Target: Neutrophil cytosol factor 1 (Homo sapiens) (UniProt P14598)
Assay: p47phox/p22phox peptide binding inhibitors, primary screen, biochemical, uHTS, NADPH oxidase regulatory subunit (AID 1274);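 further: 0% = p47phox with labelled peptide and 100% = labelled peptide alone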
Conditions: fluorescence polarization, 2 h, at 24.7 µM, stronger effect = higher value

Chain of Neutrophil cytosol factor 1 (Homo sapiens) (P14598 whole entry, looked up): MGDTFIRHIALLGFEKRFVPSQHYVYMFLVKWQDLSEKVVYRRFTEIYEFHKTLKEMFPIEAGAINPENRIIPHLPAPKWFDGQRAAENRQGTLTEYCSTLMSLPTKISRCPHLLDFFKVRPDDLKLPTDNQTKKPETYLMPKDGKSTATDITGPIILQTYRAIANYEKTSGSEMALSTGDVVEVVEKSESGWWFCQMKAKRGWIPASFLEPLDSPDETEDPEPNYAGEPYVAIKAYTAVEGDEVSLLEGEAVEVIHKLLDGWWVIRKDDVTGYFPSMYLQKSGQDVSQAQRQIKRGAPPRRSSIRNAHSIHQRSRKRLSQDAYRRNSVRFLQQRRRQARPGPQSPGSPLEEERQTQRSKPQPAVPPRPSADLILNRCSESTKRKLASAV

| SMILES | inhibition |
| --- | --- |
| COc1ccccc1CN1CCN(C(=O)Cc2ccccc2)CC1 | 3.15% (inactive) |
| COCc1cc(OC(=O)N(C)C)nc(-c2ccc(C)c(Cl)c2)n1 | -3.02% (inactive) |
| O=C(Cc1ccccc1[N+](=O)[O-])N1CCN(Cc2ccc3c(c2)OCO3)CC1 | -1.92% (inactive) |
| COC(=O)N(c1ccc(OC)cc1)P1(=S)OCCC(C)O1 (stereo not given) | 2.14% (inactive) |
| O=C(COc1ccc2ccccc2c1)N1CCN(Cc2ccncc2)CC1 | 38.1% (active) |

Reference: PubChem BioAssay AID1274 (Emory University Molecular Libraries Screening Center, 2008)
